Screening results: PubChem BioAssay, National Center for Advancing Translational Sciences (NCATS)
ELG1 genotox = inducers of genotoxicity in HEK293T ELG1-luciferase cells. HEK293T ELG1-luciferase reporter, luminescence, 16 h. AID 504466. actives 1.3% (n = 330,000). Potency, µM (highest dose often 46 µM), for the others: at the highest dose activity change, positive = activation, usual class: activators; note: % of control where 0% means no effect; nearly all actives have a fitted effect of over 60% in size
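Screening used a luciferase reporter fused to human ELG1 in HEK293T cells. Luminescence was read on a CCD plate imager after 16 hr exposure and 30 min ONE-Glo incubation.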
p53 reactivation = restores transcriptional activity of mutant p53; H1299 p53-A138V BP100-luciferase reporter, luminescence, 24 h; Potency, µM (series often up to 92.2 µM), without a hit: at the highest dose activity change, positive = activation, hits mostly activators; actives 0.063% (n = 320,000); AID 504706; note: % of control where 0% means no effect; nearly all actives have a fitted effect of over 45% in size
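p53-null H1299 cells stably carrying temperature-sensitive p53-A138V and a BP100-luciferase reporter were pinned with compounds (4-point, 1:5 series) and held 24 hrs at 37 deg C. Luminescence was read 10 min after detection reagent.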
Rab9 promoter act = activates the Rab9 promoter | Huh7 Rab9 promoter-luciferase reporter, luminescence, 24 h | Potency, µM (doses to about 9.22 µM), for inactives: top-dose activation, negative = inhibition, most hits filed as activators | actives 2.8% (n = 320,000); note: % of control where 0% means no effect; nearly all actives have a fitted effect of over 60% in size
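Luciferase signal after 10 min detection reagent at ambient indicates Rab9 promoter upregulation; stably transfected Huh7 cells were treated 24 h with compound in DMSO at 37 °C, 5% CO2.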
NPC1 prom act = activators of NPC1 promoter; actives 2.4% (n = 320,000); Huh7 NPC1 promoter luciferase reporter, 24 h; AID 485313; Potency, µM (top dose mostly 9.22 µM), for inactives: at the top dose activation, usual class: activators; note: % of control where 0% means no effect; nearly all actives have a fitted effect of over 60% in size
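Huh7 cells stably carrying NPC1 promoter–luciferase, plated in Opti-MEM with 10% FBS for 2 h, were exposed to compound in DMSO for 24 h at 37 °C; luciferase reagent was added for 10 min and luminescence read.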
SMN2 splice up = increases expression of the SMN2 splice variant. HEK293 SMN2-luciferase splicing reporter, luminescence, 30-36 h. actives 2.8% (n = 210,000). Potency, µM (highest dose often 46.1 µM), inactives show top-dose activity change, positive = activation, usual class: activators; note: % of control where 0% means no effect; nearly all actives have a fitted effect of over 55% in size
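qHTS luciferase splicing reporter: luminescence rises when SMN2 exon 7 is included in transfected HEK293 cells. Compound exposure lasted 30-36 h at 37C, with 4.5 mM final sodium butyrate as control, followed by a ONE-Glo read.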
FLuc counter = counter-screen for miR-21 project: firefly luciferase inhibitors or activators. P08659. Potency, µM (top dose mostly 57.5 µM), inactives show at the top dose activity change, negative = inhibition, usual class: inhibitors. actives 6.9% (n = 360,000). purified FLuc, Km substrates, luminescence inhibition;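 note: plate controls were vehicle for no effect and reference inhibitor for full effect; nearly all actives have a fitted effect of over 55% in size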
Target sequence (P08659 whole entry, looked up): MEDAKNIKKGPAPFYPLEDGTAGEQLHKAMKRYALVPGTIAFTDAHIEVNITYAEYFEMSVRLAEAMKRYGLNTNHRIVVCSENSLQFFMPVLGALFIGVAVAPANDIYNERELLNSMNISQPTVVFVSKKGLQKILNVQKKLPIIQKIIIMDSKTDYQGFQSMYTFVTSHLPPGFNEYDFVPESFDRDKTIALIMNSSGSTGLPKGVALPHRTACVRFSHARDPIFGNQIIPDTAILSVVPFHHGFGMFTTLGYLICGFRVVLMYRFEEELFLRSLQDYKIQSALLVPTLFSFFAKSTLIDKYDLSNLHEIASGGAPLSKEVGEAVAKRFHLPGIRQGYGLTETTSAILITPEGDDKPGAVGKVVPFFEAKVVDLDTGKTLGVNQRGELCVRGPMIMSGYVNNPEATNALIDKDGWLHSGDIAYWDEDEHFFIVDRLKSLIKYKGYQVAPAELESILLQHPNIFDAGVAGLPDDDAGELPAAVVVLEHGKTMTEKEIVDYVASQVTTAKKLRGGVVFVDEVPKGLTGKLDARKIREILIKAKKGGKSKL
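Biochemical qHTS of compounds, final roughly 60 µM downward over six points, against 10 nM purified firefly luciferase using Km concentrations of substrates (10 uM D-luciferin, 10 uM ATP) in Tris acetate pH 7.5 buffer; luminescence output.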
The depositor's hits bear a star; ? = inconclusive; / = no result given; [ ] = another dose, or the depositor's remark. Most compounds without a hit are left out; they make up all but 7.3% or so of the library. Calls come from the whole dose curve; as a rule, active = well fitted curve in the direction sought with a large enough effect; inconclusive = small, poorly fitted or top-dose-only effect, or another doubt; inactive = no such curve, though single readings can be large; an effect the other way counts as inactive or inconclusive. Potency is the fitted concentration of half-maximal effect.

SMILES	ELG1 genotox	p53 reactivation	Rab9 promoter act	NPC1 prom act	SMN2 splice up	FLuc counter
COc1ccc(C(=O)n2c(N)nc3ccccc32)cc1OC	?	?	2.51µM*	2.82µM*	/	19µM*
Cc1ccc(N2CCN(C(=S)c3ccc(-c4cccc([N+](=O)[O-])c4)o3)CC2)cc1	-1.3%	?	-0.3%	2.9%	-11.3%	-12.1%
Cc1ccc(C(=O)O)cc1Nc1nc2ccccc2n2nnnc12	/	/	/	/	?	16.9µM*
O=C(/C=C/c1c(C(=O)O)[nH]c2cc(Cl)cc(Cl)c12)Nc1ccccc1	/	/	/	/	-11.1%	/
COC(=O)c1ccccc1NC(=O)CCc1c(C)nc2cc(-c3ccc(Cl)cc3)nn2c1C	/	/	/	/	-32.2%	?
COC(=O)c1ccccc1NC(=S)NC(=O)c1ccc2c(c1)OCO2	10.0%	16.1%	-2.8%	-2.1%	/	-19.2%
O=C(NC(=S)Nc1ccc2c(c1)OCCO2)c1ccco1	?	?	1µM*	?	/	1.69µM*
COc1ccc2cc(-c3cc(C(=O)O)c4ccccc4n3)ccc2c1	?	-9.0%	?	0.112µM*	?	0.0675µM*
COc1ccc(-c2cc(C(=O)Nc3cc(C)nn3-c3ccccc3)no2)cc1	2.4%	?	-4.7%	-5.1%	14.6%	13.5µM*
COc1ccc(NC(=O)/C=C2\SC(=O)NC2=O)cc1	12.0%	16.5%	-1.3%	5.8%	23.0%	12µM*
Cc1cc(C)cc(NC(=O)N2CCN(C(=O)c3nsc4ccccc34)CC2)c1	/	/	/	/	/	-0.9%
Cc1cc(N2CCN(C)CC2)ccc1NC(=O)c1c2c(nc3ccccc13)CCN(Cc1ccccc1)C2	23.1µM*	26.0%	-32.4%	-41.4%	-69.9%	-7.7%
CC(=O)c1ccccc1NC(=O)c1ccc(N2CCCC2=O)cc1	?	2.0%	?	26.5%	/	7.57µM*
CCOc1ccc(NC(=O)c2ccc(CNc3c(N4CCCC4)c(=O)c3=O)cc2)cc1	4.1%	-0.8%	6.4%	-3.5%	/	13.5µM*
CC(C)Sc1nnc(Nc2ccccc2)s1	?	?	2µM*	3.98µM*	28.1%	15.1µM*
Cc1ccccc1OCC(=O)N/N=C/c1cn(C)c2ccccc12	-2.2%	-3.4%	12.7%	-1.5%	/	15.1µM*
Clc1cc(Cl)c2nc(N3CCOCC3)sc2c1	?	?	?	26.0%	?	16.9µM*
O=C(Nc1ccc(NC(=O)c2ccco2)cc1)c1ccc2c(c1)OCCO2	?	3.5%	-17.0%	-4.5%	6.8%	?
COc1ccc(C(=O)N/N=C2\CCc3ccccc32)cc1OC	13.9%	6.5%	-32.4%	3.8%	?	-10.8%
NC(=O)c1sc2nc(-c3cccs3)ccc2c1N	?	13.5%	?	?	/	9.53µM*
COc1ccc(NC(=O)c2cn(-c3ccccc3)nc2-c2cc3ccccc3o2)cc1	-6.5%	2.4%	15.2%	10.1%	-4.9%	8.49µM*
CCC(NC(=O)c1ccccc1NC(=O)c1ccc(OC)cc1)C(=O)N1CCCC1 (stereo unspecified)	12.5%	?	24.5%	20.9%	?	16.9µM*
COc1ccc(OCc2nc3c4c(-c5ccc(OC)cc5)c(-c5ccc(OC)cc5)oc4ncn3n2)cc1	/	/	/	/	-3.5%	1.6%
CC(=O)Nc1sc(N/N=C/c2ccc(O)cc2)nc1-c1ccc(C)cc1	?	?	9.8%	1.3%	/	2.39µM*
CC(=O)Nc1ccc2nc(SCc3ccccc3)sc2c1	/	/	/	/	/	13.5µM*
SMILES	ELG1 genotox	p53 reactivation	Rab9 promoter act	NPC1 prom act	SMN2 splice up	FLuc counter
CCOc1ccc(NC(=O)c2ccco2)c([N+](=O)[O-])c1	?	4.47µM*	1.58µM*	2µM*	14.1µM*	2.39µM*
O=C(c1cc(-c2ccc(F)cc2)nc2ccccc12)N1CCC1	-4.5%	1.6%	/	/	/	/
Cc1[nH]c2ccccc2c1C(=O)COc1ccccc1F	12.8%	5.8%	22.2%	16.3%	/	21.3µM*
O=C(O)c1ccc(N/N=C/c2ccncc2)cc1	17.0%	13.6%	?	?	/	8.49µM*
COc1ccccc1-c1nccc(NCc2cccc(C)c2)n1	/	/	/	/	-31.8%	/
CSc1ccc(C2C(C#N)=C(N)N(c3ccccc3)C3=C2C(=O)CCC3)cc1 (stereo unspecified)	-1.0%	-13.2%	0.2%	-4.6%	25.8%	-1.5%[2.3 µM]
CCC(C)NC(=O)Cn1c(=O)ccc2cc(S(=O)(=O)N3CCCC3)ccc21 (stereo unspecified)	/	/	/	/	/	-0.5%
CCCC1Oc2ccccc2C(=O)N(CC(=O)c2ccc3c(c2)OCCO3)C1=O (stereo unspecified)	?	?	?	30.2%	/	6.01µM*
S=C(Nc1ccc(Oc2ccc(NC(=S)NC3CCCCC3)cc2)cc1)NC1CCCCC1	-8.3%	15.9%	-2.4%	-8.6%	-43.8%	-0.2%
Cn1c(SCc2ccccc2)nnc1-c1c[nH]c2ccccc12	14.6µM*	7.1%	?	?	?	16.9µM*
COc1cccc(NC(=O)Nc2ccc(Cc3ccncc3)cc2)c1	-1.2%	4.2%	-1.6%	-0.3%	-35.5%	16.9µM*
Oc1ccc(N=Nc2n[nH]c(-c3ccc(Br)cc3)n2)cc1	5.6%	?	-9.1%	12.1%	15.8µM*	7.57µM*
O=C(NCC1CCCO1)c1ccc(Cl)c(S(=O)(=O)Nc2ccccc2)c1 (stereo unspecified)	-2.0%	4.7%	-6.1%	-0.3%	/	2.5%
CCN1CCN(CC(=O)Nc2ccc3c(c2)OCCO3)C(=O)C1=O	-0.1%	-3.4%	3.0%	-4.1%	-31.3%	2.5%
CCn1cc([N+](=O)[O-])c(C(=O)NCc2ccc3c(c2)OCO3)n1	-1.1%	0.9%	-0.8%	1.8%	/	3.5%
Cc1cc(C)nc(NC(=O)c2ccc(Br)cc2)n1	-2.8%	0.4%	-1.5%	1.5%	/	2.0%
Cc1ccc(C)c(NC(=S)NNC(=O)c2csc3c2CCCC3)c1	-1.9%	-8.4%	2.8%	1.1%	-10.7%	-2.8%
O=C1NN(c2ccccc2)C(=O)/C1=C/c1coc2ccccc2c1=O	15.5%	?	-8.1%	-2.6%	1.3%	?
Nn1c(Nc2ccccc2)nc2sc3c(c2c1=O)CCCC3	10.4%	8.6%	-0.1%	1.9%	?	15.1µM*
N#C/C(=C\c1ccc(C(=O)O)cc1)c1ccccn1	-2.5%	-0.3%	-2.9%	-1.1%	6.0%	-18.1%
Cc1ccc(N2CC(C(=O)N/N=C/c3c(F)cccc3Cl)CC2=O)cc1 (stereo unspecified)	3.0%	?	0.8%	-0.6%	/	-0.2%
Oc1cc(O)c2c(c1)O[C@H](c1ccc(O)c(O)c1)[C@@H](O)[C@@H]2c1c(O)cc(O)c2c1O[C@@H](c1ccc(O)c(O)c1)[C@H](O)C2	/	/	/	/	-4.1%[9.22 µM]	/
COc1ccc(N2C(=O)c3ccccc3NC2c2ccccc2O)cc1 (stereo unspecified)	?	?	1.26µM*	1.41µM*	/	-18.6%
